Results published in PubChem BioAssay (NCATS).
Several values for one entry are separate records, joined by “and”; a condition that tells them apart may be missing. Identical values can stand only once. Inconclusive results are not listed. Where a call stands in place of a potency, no number is given. Unmarked numbers belong to inactive results. Activity calls are given as the source filed them. The call rests on the fitted dose curve; in most records, active means well fitted curve in the direction sought with a large enough effect; inconclusive means small, poorly fitted or top-dose-only effect, or another doubt; inactive means no such curve, though single readings can be large; an effect the other way counts as inactive or inconclusive.

Tests used:
[1] = target: Cytochrome P450 3A7 (Homo sapiens) (UniProt P24462); assay: Cytochrome P450 family 3 subfamily A member 7 (CYP3A7) small molecule antagonists: luciferase biochemical qHTS assay (AID 1963596); further: nearly all actives have a fitted effect of over 40% in size
Sequence of Cytochrome P450 3A7 (Homo sapiens) (P24462 whole entry, looked up): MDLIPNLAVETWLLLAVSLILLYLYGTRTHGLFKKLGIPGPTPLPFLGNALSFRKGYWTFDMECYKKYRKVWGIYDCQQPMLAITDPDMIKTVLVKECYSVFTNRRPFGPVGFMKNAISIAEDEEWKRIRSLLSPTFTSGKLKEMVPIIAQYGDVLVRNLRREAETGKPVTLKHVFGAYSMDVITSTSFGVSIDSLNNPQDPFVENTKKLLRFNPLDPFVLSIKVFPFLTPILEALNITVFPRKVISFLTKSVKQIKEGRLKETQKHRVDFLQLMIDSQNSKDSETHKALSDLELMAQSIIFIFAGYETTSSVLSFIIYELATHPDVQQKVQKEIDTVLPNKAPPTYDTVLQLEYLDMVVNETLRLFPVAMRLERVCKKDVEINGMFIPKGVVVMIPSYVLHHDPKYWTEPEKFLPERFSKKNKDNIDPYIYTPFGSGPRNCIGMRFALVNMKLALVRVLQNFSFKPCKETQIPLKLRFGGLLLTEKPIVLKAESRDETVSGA
In short: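 P450-Glo luminescent assay: CYP3A7 enzyme converts a proluciferin substrate to luciferin, detected by luciferase reagent; light proportional to activity. Compounds in DMSO preincubated 10 min with enzyme-substrate mix at room temperature, then NADPH regeneration added for 1 h.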

[2] = Viability qHTS for spleen associated tyrosine kinase inhibitor (SYKi) naive MV4-11 cells (AID 1963823); further: nearly all actives have a fitted effect of over 40% in size
In short: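 SYK inhibitor-naive MV4-11 cells, 500 per well, exposed to compounds for 72 hr at 37 C, 5% CO2. Viability read as CellTiter-Glo luminescence after 10 min at room temperature.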

[3] = Viability qHTS for spleen associated tyrosine kinase inhibitor (SYKi) drug resistant MV4-11 cells (AID 1963824); further: nearly all actives have a fitted effect of over 35% in size
In short: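 CellTiter-Glo luminescence, read 10 min after reagent addition, reports viability after a 72 hr compound exposure. Cells are an MV4-11 line made resistant to SYK inhibition, seeded at 500 per well onto compound-containing plates.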

[4] = Quantitative highthroughput screen to assess conditional lethalithy of NOMO1 cells grown in RPMI1640 with untreated serum (RPMI+s) (AID 1963876); further: nearly all actives have a fitted effect of over 35% in size
In short: (§1)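 Each medium arm—HPLM with 10% dialyzed FBS, or RPMI1640 with 5 mM glucose and 10% untreated or dialyzed FBS—was screened against an 11-point, 3-fold compound titration for 48 h at 37 °C, with CellTiter-Glo luminescence as endpoint.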

[5] = Quantitative highthroughput screen to assess conditional lethalithy of NOMO1 cells grown in RPMI1640 with dialyzed fetal bovine serum (RPMI+ds) (AID 1963877); further: nearly all actives have a fitted effect of over 30% in size; on Viability: series mostly up to about 46 µM
In short: as §1

[6] = Quantitative highthroughput screen to assess conditional lethalithy of P12 Ichikawa cells grown in Human Plasma-Like Medium with dialyzed fetal bovine serum (HPLM+ds) (AID 1963879); settings: Potency: viability; further: nearly all actives have a fitted effect of over 35% in size; on Viability: series mostly up to about 46 µM
In short: as §1

[7] = Quantitative highthroughput screen to assess conditional lethalithy of P12 Ichikawa cells grown in RPMI1640 with dialyzed fetal bovine serum (RPMI+ds) (AID 1963880); settings: Potency: P12-Ichikawa viability; further: nearly all actives have a fitted effect of over 35% in size
In short: as §1

[8] = Quantitative highthroughput screen to assess conditional lethalithy of P12 Ichikawa cells grown in RPMI1640 with untreated serum (RPMI+s) (AID 1963881); settings: Potency: viability; further: nearly all actives have a fitted effect of over 35% in size; on Viability: series mostly up to about 46 µM
In short: as §1

[9] = Quantitative highthroughput screen to assess conditional lethalithy of SEM cells grown in Human Plasma-Like Medium with dialyzed fetal bovine serum (HPLM+ds) (AID 1963882); further: nearly all actives have a fitted effect of over 35% in size; on Viability: series mostly up to about 46 µM
In short: as §1

[10] = Cellular viability qHTS for adrenocortical cancer (ACC) cell line SW-13 (AID 1963989); settings: SW-13 ACC cells viability, CellTiter-Glo, 48 h; activity (max response): stronger effect = lower value; further: nearly all actives have a fitted effect of over 65% in size;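 on activity (max response): cells grown in serum-free medium with ITS supplement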
In short: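 Compound titrations (up to 46 uM final, in DMSO) were applied to SW-13 cells for 48 h at 37C/5% CO2. Reading used CellTiter-Glo after 20 min at room temperature; fitted curves yielded IC50 and efficacy.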

[11] = Cellular viability qHTS for adrenocortical cancer (ACC) cell line NCI-H295R (AID 1963990); further: nearly all actives have a fitted effect of over 60% in size
In short: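 Readout: CellTiter-Glo luminescence, 20 min RT. Exposure: 48 h, 37C/5% CO2. Cells: NCI-H295R, ITS-DMEM serum-free. Range: up to 46 uM. Analysis: 4PL fit, IC50 plus efficacy.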

[12] = Quantitative highthroughput screen to assess conditional lethalithy of NOMO1 cells grown in Human Plasma-Like Medium with dialyzed fetal bovine serum (HPLM+ds) (AID 1963878); further: nearly all actives have a fitted effect of over 35% in size
In short: as §1

[13] = Quantitative highthroughput screen to assess conditional lethalithy of SEM cells grown in RPMI1640 with unreated serum (RPMI+s) (AID 1963883); further: nearly all actives have a fitted effect of over 35% in size
In short: as §1

[14] = Quantitative highthroughput screen to assess conditional lethalithy of SEM cells grown in RPMI1640 with dialyzed fetal bovine serum (RPMI+ds) (AID 1963884); further: nearly all actives have a fitted effect of over 35% in size; on Viability: series mostly up to about 46 µM
In short: as §1
Potency means the concentration at half of the fitted maximal effect.

Structure (SMILES)	Potency [1]	Potency [2]	Potency [3]	Potency [4]	Potency [5]	Potency [6]	Potency [7]	Potency [8]	Potency [9]	activity (max response) [10]	Potency [11]	Potency [12]	Potency [13]	Potency [14]	Potency [10]
C[C@@H](c1ncncc1F)[C@](O)(Cn1cncn1)c1ccc(F)cc1F	inactive	inactive	inactive	inactive	inactive	inactive	inactive	inactive	inactive	-12.4%	inactive	–	–	–	–
NC(=O)c1cccc2cn(-c3ccc([C@@H]4CCCNC4)cc3)nc12	inactive	9.2 µM (active) and 14.8 µM (active)	10.3 µM (active) and 16.6 µM (active)	inactive	inactive	–	–	–	–	–	inactive	–	–	–	–
CCc1c(O)cc(O)c(C(=O)c2ccc(OCCN3CCOCC3)c(OC)c2)c1CC(=O)N(CCOC)CCOC	inactive	132 nM (active)	235 nM (active)	2.96 µM (active)	3.32 µM (active)	–	–	–	–	–	–	2.35 µM (active)	2.96 µM (active)	2.64 µM (active)	–
Cc1ccc(C(=O)Nc2ccc(S(=O)(=O)O)c3cc(S(=O)(=O)O)cc(S(=O)(=O)O)c23)cc1NC(=O)c1cccc(NC(=O)Nc2cccc(C(=O)Nc3cc(C(=O)Nc4ccc(S(=O)(=O)O)c5cc(S(=O)(=O)O)cc(S(=O)(=O)O)c45)ccc3C)c2)c1	inactive	inactive	inactive	inactive	8.33 µM (active)	–	–	–	–	-19.9% and 5.07%	inactive	–	4.69 µM (active)	–	–
C#CCN[C@@H]1CCc2ccccc21	inactive	inactive	inactive	inactive	inactive	inactive	–	inactive	inactive	3.89% and -12.7%	inactive	–	–	inactive	–
Nc1nc(Cl)nc2c1ncn2[C@H]1C[C@H](O)[C@@H](CO)O1	inactive	93.4 nM (active)	148 nM (active)	0.209 µM (active)	0.148 µM (active)	0.209 µM (active)	0.235 µM (active)	0.187 µM (active)	0.105 µM (active)	–	inactive	–	–	0.0662 µM (active)	–
N#Cc1ccc(C(c2ccc(C#N)cc2)n2cncn2)cc1	inactive	inactive	inactive	inactive	inactive	inactive	inactive	inactive	inactive	2.79%	inactive	–	–	inactive	–
COc1ccc2c(OCc3nnc4ccc(-c5ccccc5)nn34)ccnc2c1	inactive	inactive	inactive	inactive	inactive	–	inactive	inactive	–	-4.03%	–	inactive	11.8 µM (active)	18.7 µM (active)	–
Cc1nnc(C(=O)NC(C)(C)c2nc(C(=O)NCc3ccc(F)cc3)c(O)c(=O)n2C)o1	inactive	inactive	inactive	inactive	inactive	–	inactive	inactive	inactive	8% and 11.5%	inactive	inactive	inactive	–	–
Cc1cnc(Nc2ccc(N3CCN(C)CC3)cc2)nc1Nc1cccc(S(=O)(=O)NC(C)(C)C)c1	inactive	103 nM (active)	206 nM (active)	13.2 µM (active)	–	11.8 µM (active)	16.6 µM (active)	7.43 µM (active)	1.05 µM (active)	–	10 µM (active)	14.8 µM (active)	0.935 µM (active)	1.32 µM (active)	12.6 µM (active)
N=C(N=C(N)N)N1CCOCC1	inactive	inactive	inactive	inactive	–	inactive	inactive	inactive	inactive	-4.25%	inactive	inactive	inactive	inactive	–
NCCCCCC(=O)O	inactive	inactive	inactive	inactive	inactive	inactive	inactive	–	–	12.2% and -16.4%	–	–	inactive	–	–
O=C(O)c1cc(=O)c2c(OCC(O)COc3cccc4oc(C(=O)O)cc(=O)c34)cccc2o1	inactive	inactive	inactive	inactive	inactive	inactive	–	inactive	inactive	10.3% and -0.0262%	inactive	inactive	–	inactive	–
Cc1cn([C@H]2C[C@H](N=[N+]=[N-])[C@@H](CO)O2)c(=O)[nH]c1=O	inactive	inactive	inactive	1.32 µM (active)	1.87 µM (active)	10.5 µM (active)	–	–	–	-7.12%	inactive	–	inactive	–	–
C=CCn1c(=O)c2cnc(Nc3ccc(N4CCN(C)CC4)cc3)nc2n1-c1cccc(C(C)(C)O)n1	10 µM (active)	525 nM (active)	259 nM (active) and 372 nM (active)	1.05 µM (active)	0.418 µM (active)	1.05 µM (active)	1.87 µM (active)	2.64 µM (active)	0.235 µM (active)	–	–	–	0.418 µM (active)	0.148 µM (active)	3.55 µM (active)
C=CC(=O)Nc1cc2c(Nc3ccc(F)c(Cl)c3)ncnc2cc1OCCCN1CCOCC1	inactive	596 nM (active) and 742 nM (active)	944 nM (active) and 742 nM (active)	inactive	–	–	inactive	5.26 µM (active)	–	–	1.46 µM (active) and 6.31 µM (active)	3.32 µM (active)	–	–	–
COc1c(N2CCNC(C)C2)c(F)cc2c(=O)c(C(=O)O)cn(C3CC3)c12 (stereo not drawn)	inactive	18600 nM (active)	14800 nM (active)	inactive	inactive	inactive	–	inactive	0.743 µM (active)	-4.21% and 1.72%	inactive	inactive	–	0.662 µM (active)	–
